Experimental data as given in PubChem BioAssay AID1159580 (chemical genetic matrix, 2015).
“And” between values parts separate entries of the source, which are not always exact repeats. Equal values may be shown once. Out of some 5,500 compounds screened, about 2,000 (36%) were called active. About 18% were inconclusive and are not listed. Cut-off read from the data, not from the text of the source: active = normalized growth mostly below about 0.91 (no sharp cut-off); inconclusive = no clear call, values can overlap the other calls; inactive = mostly above about 0.92. The list shows a part of the results.

Experiment: chemical genetic growth profiling, strain panel (AID 1159580);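 note: tested at 20 µM; growth read once vehicle control cultures reached saturation at 30 °C; 1 = growth at the plate median or of vehicle wells; lower values mean less growth of the strain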
Conditions: S. cerevisiae deletion strains, growth OD

Measured: normalized growth

CON
inactive: locus YAL013W, strain DEP1, hits give low values 0.992 | locus YAL021C, strain ccr4, hits give low values 0.994 | locus YAL026C, strain drs2, hits give low values 1.01 | locus YAL030W, strain snc1, hits give low values 1.02 | locus YBL061C, strain skt5, hits give low values 1.01 | locus YBR009C, strain hhf1, hits give low values 1.01 | locus YBR021W, strain FUR4, hits give low values 1 | locus YBR023C, strain chs3, hits give low values 1.01 | locus YBR171W, strain sec66, hits give low values 0.995 | locus YBR229C, strain ROT2, hits give low values 1 | locus YBR231C, strain swc5, hits give low values 1.01 | locus YBR279W, strain paf1, hits give low values 0.991 | locus YCL011C, strain gbp2, hits give low values 1.02 | locus YCL016C, strain dcc1, hits give low values 1.04 | locus YCL029C, strain bik1, hits give low values 0.976 | locus YCL069W, strain vba3, hits give low values 0.976 | locus YCR088W, strain abp1, hits give low values 0.987 | locus YDL005C, strain med2, hits give low values 0.994 | locus YDL035C, strain GPR1, hits give low values 0.988 | locus YDL040C, strain nat1, hits give low values 0.994 | locus YDL074C, strain BRE1, hits give low values 1.04 | locus YDL101C, strain DUN1, hits give low values 1.01 | locus YDL134C, strain PPH21, hits give low values 0.997 | locus YDL185W, strain tfp1, hits give low values 0.968 | locus YDL192W, strain arf1, hits give low values 0.986 | locus YDR001C, strain nth1, hits give low values 0.998 | locus YDR069C, strain doa4, hits give low values 1.02 | locus YDR101C, strain arx1, hits give low values 1.02 | locus YDR137W, strain rgp1, hits give low values 1.03 | locus YDR150W, strain NUM1, hits give low values 0.993 | locus YDR159W, strain sac3, hits give low values 0.993 | locus YDR162C, strain NBP2, hits give low values 0.98 | locus YDR195W, strain ref2 0.993 | locus YDR297W, strain sur2, hits give low values 1.02 | locus YDR318W, strain mcm21, hits give low values 0.99 | locus YDR334W, strain swr1, hits give low values 0.975 | locus YDR335W, strain msn5, hits give low values 1.02 | locus YDR388W, hits give low values 1.01 | locus YDR392W, strain spt3, hits give low values 1.12 | locus YDR502C, strain sam2, hits give low values 0.999 | locus YEL003W, strain gim4, hits give low values 0.993 | locus YEL037C, strain rad23, hits give low values 0.984 | locus YEL061C, strain CIN8 (second series), hits give low values 0.99 | locus YEL061C, strain CIN8, hits give low values 0.997 | locus YER015W, strain faa2, hits give low values 1.01 | locus YER016W, strain bim1, hits give low values 1.02 | locus YER110C, hits give low values 0.981 | locus YER111C, strain swi4, hits give low values 1.01 | locus YER155C, strain BEM2 (second series), hits give low values 1.05 | locus YER155C, strain BEM2, hits give low values 0.991 | locus YER167W, strain BCK2, hits give low values 0.997 | locus YFR010W, strain ubp6, hits give low values 0.976 | locus YGL078C, strain dbp3, hits give low values 0.984 | locus YGL086W, strain mad1, hits give low values 1.02 | locus YGL167C, strain pmr1, hits give low values 0.993 | locus YGL173C, strain kem1, hits give low values 0.998 | locus YGL227W, strain vid30, hits give low values 0.995 | locus YGL240W, strain doc1, hits give low values 0.994 | locus YGL248W, strain PDE1, hits give low values 1.02 | locus YGL253W, strain hxk2, hits give low values 1.01 | locus YGR135W, strain pre9, hits give low values 0.982 | locus YGR229C, strain SMI1, hits give low values 1.01 | locus YGR252W, strain gcn5, hits give low values 1.03 | locus YHR013C, strain ard1, hits give low values 1.03 | locus YHR027C, strain rpn1, hits give low values 1.02 | locus YHR030C, strain SLT2, hits give low values 0.989 and 0.974 | locus YHR079C, strain IRE1 (second series), hits give low values 0.98 | locus YHR079C, strain IRE1, hits give low values 0.987 | locus YHR094C, strain hxt1, hits give low values 1 | locus YHR129C, strain ARP1, hits give low values 0.997 | locus YHR142W, strain chs7, hits give low values 1.01 | locus YHR200W, strain rpn10, hits give low values 0.969 | locus YIL066C, strain RNR3, hits give low values 1.02 | locus YIL073C, strain SPO22, hits give low values 0.941 | locus YIL125W, strain kgd1, hits give low values 0.999 | locus YIR030C, strain dcg1, hits give low values 0.993 | locus YJL092W, strain hpr5, hits give low values 0.998 | locus YJL095W, strain BCK1 (second series), hits give low values 1.02 | locus YJL095W, strain BCK1, hits give low values 1.06 and 0.986 | locus YJL115W, strain asf1, hits give low values 0.989 | locus YJL129C, strain trk1, hits give low values 1.02 | locus YJL134W, strain LCB3, hits give low values 0.99 | locus YJL154C, strain vps35, hits give low values 0.981 | locus YJL164C, strain tpk1, hits give low values 0.996 | locus YJL166W, strain qcr8, hits give low values 0.981 | locus YJL168C, strain set2, hits give low values 0.996 | locus YJL187C, strain SWE1 (second series), hits give low values 1.01 | locus YJR043C, strain POL32, hits give low values 1.01 | locus YJR066W, strain TOR1, hits give low values 0.92
